Results filed as inconclusive are left out. The source made the active and inactive calls. Unless noted, the call rests on the fitted dose curve; in most records, active means well fitted curve in the direction sought with a large enough effect; inconclusive means small, poorly fitted or top-dose-only effect, or another doubt; inactive means no such curve, though single readings can be large; an effect the other way counts as inactive or inconclusive.
How the values were obtained:
[1] = target: ATP-dependent 6-phosphofructokinase (Trypanosoma brucei brucei) (UniProt O15648); assay: qHTS Assay to Find Inhibitors of T. brucei phosphofructokinase: hit validation (AID 492961);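 further: luminescence reports ADP formed as PFK phosphorylates fructose-6-phosphate with ATP; on the % scale 0 is the no-effect control and ±100 the full control effect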
Sequence of ATP-dependent 6-phosphofructokinase (Trypanosoma brucei brucei) (O15648 whole entry, looked up): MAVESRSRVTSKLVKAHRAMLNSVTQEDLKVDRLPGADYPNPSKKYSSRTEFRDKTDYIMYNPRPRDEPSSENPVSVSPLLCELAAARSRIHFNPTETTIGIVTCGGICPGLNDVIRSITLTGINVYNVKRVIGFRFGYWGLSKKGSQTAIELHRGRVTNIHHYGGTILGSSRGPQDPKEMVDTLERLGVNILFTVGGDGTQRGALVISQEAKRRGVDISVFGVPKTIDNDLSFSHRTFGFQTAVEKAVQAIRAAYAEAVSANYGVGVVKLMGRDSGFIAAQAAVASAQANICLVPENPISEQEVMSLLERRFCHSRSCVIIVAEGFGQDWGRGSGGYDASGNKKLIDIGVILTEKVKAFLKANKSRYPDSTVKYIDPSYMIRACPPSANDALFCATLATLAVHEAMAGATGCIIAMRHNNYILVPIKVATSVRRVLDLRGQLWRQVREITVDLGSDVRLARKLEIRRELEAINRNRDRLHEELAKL
How it was run: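 Reaction: 0.1 M triethanolamine pH 8.0, 5 mM MgCl2, F6P 0.5 mM, ATP 0.1 mM, PFK 1.25 nM, 45 min RT. Read-out: ADP-Glo luminescence. Analysis: concentration-response fits, classed by r2 and efficacy.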

[2] = target: Ubiquitin carboxyl-terminal hydrolase 1 (Homo sapiens) (UniProt O94782); assay: Inhibitors of USP1/UAF1: Pilot qHTS (AID 504865); further: potency means the concentration at half of the fitted maximal effect; nearly all actives have a fitted effect of over 35% in size
Sequence of Ubiquitin carboxyl-terminal hydrolase 1 (Homo sapiens) (O94782 whole entry, looked up): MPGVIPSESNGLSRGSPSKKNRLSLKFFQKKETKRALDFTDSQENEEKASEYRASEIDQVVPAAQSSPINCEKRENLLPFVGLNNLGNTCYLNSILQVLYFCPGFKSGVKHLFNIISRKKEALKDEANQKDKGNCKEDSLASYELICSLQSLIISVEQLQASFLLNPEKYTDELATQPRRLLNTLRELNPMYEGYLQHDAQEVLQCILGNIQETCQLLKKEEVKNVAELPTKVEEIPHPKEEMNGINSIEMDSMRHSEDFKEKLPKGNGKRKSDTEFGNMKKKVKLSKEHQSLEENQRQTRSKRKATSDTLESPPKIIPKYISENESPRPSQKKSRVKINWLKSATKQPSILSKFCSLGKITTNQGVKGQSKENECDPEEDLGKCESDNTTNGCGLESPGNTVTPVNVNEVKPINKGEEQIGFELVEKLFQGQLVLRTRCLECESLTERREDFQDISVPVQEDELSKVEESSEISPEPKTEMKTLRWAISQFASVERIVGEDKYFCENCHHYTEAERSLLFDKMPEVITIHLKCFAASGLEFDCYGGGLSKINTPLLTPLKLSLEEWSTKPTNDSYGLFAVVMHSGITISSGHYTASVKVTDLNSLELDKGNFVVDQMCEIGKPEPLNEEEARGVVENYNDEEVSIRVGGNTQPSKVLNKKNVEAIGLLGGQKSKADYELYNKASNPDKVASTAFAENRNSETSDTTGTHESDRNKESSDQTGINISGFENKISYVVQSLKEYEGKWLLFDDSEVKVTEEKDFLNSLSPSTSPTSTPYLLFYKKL
How it was run: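 Deubiquitinase activity followed as kinetic rhodamine fluorescence release from 150 nM Ub-Rho. 1 nM USP1/UAF1 with compound, after 15 min room-temperature preincubation, in HEPES pH 7.8 buffer containing TCEP, EDTA, BSA and Tween-20.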

[3] = S16 Schwann cell viability assay (CellTiter-Glo assay) (AID 624031);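 further: native untransfected S16 rat Schwann cells; cellular ATP luminescence as a viability measure; plate controls were DMSO-treated cells for no effect and cell-free wells for full effect; nearly all actives have a fitted effect of over 70% in size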
How it was run: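 Cells were seeded at 500-750 per well in phenol red-free DMEM with 10% FBS and left overnight. Compounds or DMSO were pinned in, incubation ran 24 h at 37 °C/5% CO2, then CellTiter-Glo reagent was added and luminescence measured.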

[4] = S16 Schwann cell PMP22 intronic element firefly luciferase assay (AID 624032); further: potency means the concentration at half of the fitted maximal effect; nearly all actives have a fitted effect of over 30% in size
How it was run: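 Rat S16 Schwann cells stably carrying a PMP22 intronic element-driven Fluc reporter were seeded overnight, then exposed to compounds for 24 h at 37 °C. Luminescence was normalized to PTC124 (positive control) and DMSO (0% activity).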

[5] = S16 Schwann cell PMP22 intronic element beta-lactamase assay (AID 624044; calls by dose curve;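 further: 0% = DMSO and -100% = potassium clavulanate positive control; nearly all actives have a fitted effect of over 15% in size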)
How it was run: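 Rat S16 Schwann cells with beta-Lac driven by a PMP22 intronic element, compound-treated 24 h at 37 °C. LiveBLAzer FRET B/G read: 460 nm normalized to potassium clavulanate vs DMSO; 535 nm FRET as viability; concentration-effect curves classified.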

[6] = qHTS to identify inhibitors of the type 1 interferon - major histocompatibility complex class I in skeletal muscle: primary screen against the NCATS Mechanism Interrogation Plate v5.0 (MIPE) Libary (AID 1347411); further: potency means the concentration at half of the fitted maximal effect; nearly all actives have a fitted effect of over 65% in size
How it was run: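 Luminescence from HiBiT-tagged endogenous HLA-B*08:01 served as the MHC class I read-out. CRISPR-engineered C25cl48 human myoblasts received 4.0 ng/ml IFN-beta plus compound for 24 hrs, with an 11-point, 1:3 series topping at 46 uM final.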

[7] = Primary qHTS for inhibitors of nuclear receptor binding SET domain protein 2 (NSD2) in an RCH-ACV wild type WT cells (2C) (AID 1645877); further: potency means the concentration at half of the fitted maximal effect; nearly all actives have a fitted effect of over 70% in size
[8] = target: Glutathione peroxidase 1 (Homo sapiens) (UniProt P07203); assay: Primary qHTS Assay for Inhibitors of Recombinant Selenoprotein Glutathione Peroxidase 1 (GPX1) (AID 1845191); further: nearly all actives have a fitted effect of over 65% in size
Sequence of Glutathione peroxidase 1 (Homo sapiens) (P07203 whole entry, looked up): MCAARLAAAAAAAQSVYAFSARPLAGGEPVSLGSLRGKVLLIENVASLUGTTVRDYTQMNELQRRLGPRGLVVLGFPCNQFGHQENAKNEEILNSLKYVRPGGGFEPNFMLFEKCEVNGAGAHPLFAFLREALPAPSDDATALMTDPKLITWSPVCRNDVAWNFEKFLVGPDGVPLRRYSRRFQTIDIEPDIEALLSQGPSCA
How it was run: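 Recombinant GPX1 (10 nM final) was preincubated with compound for 30 min at room temperature, then reacted with 1 mM GSH, 0.5 mM CHP, 0.5 mM NADPH and 100 nM glutathione reductase; NADPH fluorescence (340/450 nm) was read at 0 and 15 min.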

[9] = qHTS drug screen for cell cycle checkpoint inhibitors in PARPi-resistant BRCA-mutant ovarian cancer cell lines. (AID 1963452; calls by dose curve); conditions: PEO1/OlaR viability, CellTiter-Glo luminescence, 96 h, stronger effect = lower value
How it was run: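 PEO1, PEO4 and PEO1/OlaR ovarian cancer cells, 600 per well, exposed 96 h at 37C to a dilution series. Viability read by CellTiter-Glo luminescence, normalized to DMSO and empty wells; activity summarized as Z-AUC.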

[10] = qHTS profiling for inhibitors of Plasmodium falciparum proliferation (AID 504749); further: potency means the concentration at half of the fitted maximal effect; nearly all actives have a fitted effect of over 60% in size; conditions: P. falciparum in erythrocytes, SYBR Green DNA, 72 h
How it was run: (§1)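 Parasite proliferation within erythrocytes, 72 h exposure. Endpoint: SYBR Green I fluorescence after overnight lysis at room temperature. Controls: 0.29 uM artemisinin, DMSO.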

3D7 = assay: as above; conditions: P. falciparum in erythrocytes, SYBR Green DNA, 72 h; series mostly up to 28.7 µM
How it was run: as §1

7G8 = assay: as above; conditions: P. falciparum in erythrocytes, SYBR Green DNA, 72 h; series mostly up to 28.7 µM
How it was run: as §1

AA1029 = assay: as above; conditions: P. falciparum in erythrocytes, SYBR Green DNA, 72 h; series mostly up to 28.7 µM
How it was run: as §1

AS120 = assay: as above; conditions: P. falciparum in erythrocytes, SYBR Green DNA, 72 h; series mostly up to 28.7 µM
How it was run: as §1

ATS189 = assay: as above; conditions: P. falciparum in erythrocytes, SYBR Green DNA, 72 h; series mostly up to 28.7 µM
How it was run: as §1

ATS95 = assay: as above; conditions: P. falciparum in erythrocytes, SYBR Green DNA, 72 h; series mostly up to 28.7 µM
How it was run: as §1

C2A = assay: as above; conditions: P. falciparum in erythrocytes, SYBR Green DNA, 72 h; series mostly up to 28.7 µM
How it was run: as §1

CP185 = assay: as above; conditions: P. falciparum in erythrocytes, SYBR Green DNA, 72 h; series mostly up to 28.7 µM
How it was run: as §1

CP191 = assay: as above; conditions: P. falciparum in erythrocytes, SYBR Green DNA, 72 h; series mostly up to 28.7 µM
How it was run: as §1

CP192 = assay: as above; conditions: P. falciparum in erythrocytes, SYBR Green DNA, 72 h; series mostly up to 28.7 µM
How it was run: as §1

CP194 = assay: as above; conditions: P. falciparum in erythrocytes, SYBR Green DNA, 72 h; series mostly up to 28.7 µM
How it was run: as §1

CP201 = assay: as above; conditions: P. falciparum in erythrocytes, SYBR Green DNA, 72 h; series mostly up to 28.7 µM
How it was run: as §1

CP203 = assay: as above; conditions: P. falciparum in erythrocytes, SYBR Green DNA, 72 h; series mostly up to 28.7 µM
How it was run: as §1

CP211 = assay: as above; conditions: P. falciparum in erythrocytes, SYBR Green DNA, 72 h; series mostly up to 28.7 µM
How it was run: as §1

CP215 = assay: as above; conditions: P. falciparum in erythrocytes, SYBR Green DNA, 72 h; series mostly up to 28.7 µM
How it was run: as §1

CP217 = assay: as above; conditions: P. falciparum in erythrocytes, SYBR Green DNA, 72 h; series mostly up to 28.7 µM
How it was run: as §1

CP237 = assay: as above; conditions: P. falciparum in erythrocytes, SYBR Green DNA, 72 h; series mostly up to 28.7 µM
How it was run: as §1

CP238 = assay: as above; conditions: P. falciparum in erythrocytes, SYBR Green DNA, 72 h; series mostly up to 28.7 µM
How it was run: as §1

CP247 = assay: as above; conditions: P. falciparum in erythrocytes, SYBR Green DNA, 72 h; series mostly up to 28.7 µM
How it was run: as §1

CP250 = assay: as above; conditions: P. falciparum in erythrocytes, SYBR Green DNA, 72 h; series mostly up to 28.7 µM
How it was run: as §1

CP252 = assay: as above; conditions: P. falciparum in erythrocytes, SYBR Green DNA, 72 h; series mostly up to 28.7 µM
How it was run: as §1

CO[C@H]1/C=C/O[C@@]2(C)Oc3c(C)c(O)c4c(O)c(c(/C=N\N5CCN(C6CCCC6)CC5)c(O)c4c3C2=O)NC(=O)/C(C)=C\C=C\[C@H](C)[C@H](O)[C@@H](C)[C@@H](O)[C@@H](C)[C@H](OC(C)=O)[C@@H]1C
active: Potency [2] 56200 nM | Potency [4] 10200 nM | Potency [6] 18600 nM | Potency [7] 20900 nM | Potency ([10]; parasite line A) 1580 nM | Potency ([10]; parasite line B) 631 nM | Potency (3D7) 1260 nM | Potency (7G8) 141 nM | Potency (AA1029) 1260 nM | Potency (AS120) 126 nM | Potency (ATS189) 1410 nM | Potency (ATS95) 1260 nM | Potency (C2A) 2510 nM | Potency (CP185) 1580 nM | Potency (CP191) 1000 nM | Potency (CP192) 4780 nM | Potency (CP194) 4260 nM | Potency (CP201) 5360 nM | Potency (CP203) 3790 nM | Potency (CP211) 4260 nM | Potency (CP215) 4260 nM | Potency (CP217) 1410 nM | Potency (CP237) 224 nM | Potency (CP238) 2240 nM | Potency (CP247) 1410 nM | Potency (CP250) 3160 nM | Potency (CP252) 1410 nM
-0.895: Z-AUC ([9]; measured here: PEO1 parental Z-AUC)
-0.603: Z-AUC ([9]; measured here: PEO4 Z-AUC)
inactive: outcome [1] | outcome [3] | outcome [5] | Potency [8] | Z-AUC [9] -0.749

Source: PubChem BioAssay (NCATS)
